PI5P4K alpha inh: blocks human PI5P4K alpha kinase activity | PI5P4Kalpha enzyme, ADP-Glo luminescence, 60 min; hits give low values | max response, % | 330,000 tested, 1.2% active | AID 652105; active means max response of -50% or lower; inconclusive means between -30% and -50%; inactive means -30% or higher; further: value at the top dose of about 77 µM; on the % scale 0 is the no-effect control and ±100 the full control effect
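PI5P4Kalpha ADP-Glo assay; 5 microM ATP final; 60 min RT reaction; HEPES pH 7.4/EGTA/CHAPS, 5% DMSO; controls lacking substrate or enzyme; luminescent end-point.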
JMJD2A Tudor inh: inhibitors of human JMJD2A Tudor domain; AlphaScreen JMJD2A-Tudor / H3K4me3 peptide binding; Potency, µM (highest dose often 114 µM), for the others: at the highest dose activity change, negative = inhibition, hits mostly inhibitors; 390,000 tested, 4.4% active; AID 504339; further: potency means the concentration at half of the fitted maximal effect; on the % scale 0 is the no-effect control and ±100 the full control effect; nearly all actives have a fitted effect of over 50% in size
HP1b binding inh: blocks HP1-beta chromodomain binding to methylated histone tails | 390,000 tested, 0.56% active | AlphaScreen HP1-beta / biotin-H3K9me3 peptide binding | P83916 | Potency, µM (doses to about 114 µM), for the others: at the highest dose activity change, negative = inhibition, most hits filed as inhibitors; further: potency means the concentration at half of the fitted maximal effect; nearly all actives have a fitted effect of over 70% in size
Target sequence (P83916 whole entry, looked up): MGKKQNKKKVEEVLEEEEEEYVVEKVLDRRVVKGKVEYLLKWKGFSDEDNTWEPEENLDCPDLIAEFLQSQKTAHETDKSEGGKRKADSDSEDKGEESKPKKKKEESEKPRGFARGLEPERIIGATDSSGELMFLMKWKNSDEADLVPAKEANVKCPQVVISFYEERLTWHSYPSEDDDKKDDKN
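AlphaScreen: HP1-beta (50 nM) preformed 30 min with biotin-H3(1-18)K9me3 peptide (50 nM) in PBS pH 7.4, 0.01% Tween-20. Compound added for 30 min at RT, then streptavidin donor/nickel chelate acceptor beads (10 ug/mL) for 30 min.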
PLK1 PBD block: blocks phosphopeptide binding to human PLK1 polo-box domain; P53350; Plk1 PBD binding of FITC phosphopeptide, fluorescence polarization; Potency, µM, inactives show max response, negative = inhibition, hits mostly inhibitors; 360,000 tested, 2.8% active; AID 720504; further: potency means the concentration at half of the fitted maximal effect; series mostly up to about 57 µM; on the % scale 0 is the no-effect control and ±100 the full control effect; nearly all actives have a fitted effect of over 65% in size
G9a block: inhibitors of human histone lysine methyltransferase G9a; Potency, µM (top dose mostly 102 µM), without a hit: top-dose activity, negative = inhibition, actives largely listed as inhibitors; G9a H3K9 monomethylation, AlphaScreen, 2 h; Q96KQ7; 350,000 tested, 8.8% active; further: potency means the concentration at half of the fitted maximal effect; on the % scale 0 is the no-effect control and ±100 the full control effect; nearly all actives have a fitted effect of over 75% in size
Target sequence (Q96KQ7 913-1193 limits assumed): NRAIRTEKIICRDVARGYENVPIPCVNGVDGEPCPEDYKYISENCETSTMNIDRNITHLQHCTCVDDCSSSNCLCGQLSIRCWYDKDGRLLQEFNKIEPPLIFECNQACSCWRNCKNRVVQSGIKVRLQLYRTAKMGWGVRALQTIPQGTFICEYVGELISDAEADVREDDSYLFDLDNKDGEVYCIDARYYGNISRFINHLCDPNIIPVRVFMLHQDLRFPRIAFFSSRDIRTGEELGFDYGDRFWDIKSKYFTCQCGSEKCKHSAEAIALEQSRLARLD
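G9a (20 nM) was preincubated 15 min with compound, then reacted 2 h at room temperature with 500 nM biotin-H3K9 peptide and 20 µM SAM. Monomethyl-H3K9 detected by AlphaScreen using anti-H3K9me1 antibody.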
BAZ2B block: blocks human BAZ2B | Q9UIF8 | AlphaScreen BAZ2B-H3K14Ac peptide displacement | Potency, µM (top dose mostly 114 µM), without a hit: at the top dose activity change, negative = inhibition, most hits filed as inhibitors | 360,000 tested, 4.4% active | AID 504333; further: potency means the concentration at half of the fitted maximal effect; on the % scale 0 is the no-effect control and ±100 the full control effect; nearly all actives have a fitted effect of over 60% in size
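Compounds, titrated to a top concentration of 110 uM, were incubated 30 min at room temperature with preformed BAZ2B/acetyl-K14 H3 peptide complex (50 nM each). Proximity signal was measured by AlphaScreen after 20 min with beads.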
Starred values were filed as active, the others as inactive; ? = inconclusive; · = no result shown; [ ] = dose if it differs, or a comment. Compounds with a hit are over-represented: about 12% of the library has one in this group of screens. Unless noted, the call rests on the fitted dose curve; in most records, active means well fitted curve in the direction sought with a large enough effect; inconclusive means small, poorly fitted or top-dose-only effect, or another doubt; inactive means no such curve, though single readings can be large; an effect the other way counts as inactive or inconclusive.

SMILES | PI5P4K alpha inh | JMJD2A Tudor inh | HP1b binding inh | PLK1 PBD block | G9a block | BAZ2B block
COc1ccc(/C=C/C(=O)N2CCN(c3ccccc3)CC2)cc1S(=O)(=O)N1CCOCC1 | 8 | -12% | 11% | -5% | 4% | -26%
C(#Cc1ccccc1)C[N+]1(CC#Cc2ccccc2)CCCCC1 | -24 | 45µM* | 5% | 27µM* | -33% | -38%
COC(=O)C(C(=O)OC)C(C[N+](=O)[O-])c1ccc(OC)c(OC)c1 (stereo not drawn) | 3 | 3% | 34% | -1% | 14%[59 µM] | 4%[57.1 µM]
CNCCOc1ccc(Cl)c(Cl)c1 | 4 | 3.2µM* | ? | -17% | 40µM* | -33%
O=C(O)c1cccc(CN2C(=O)S/C(=C/c3cccc([N+](=O)[O-])c3)C2=O)c1 | -30 | 2%[11.4 µM] | -17% | ? | ? | -33%
CSCCC(NC(=O)OCc1ccccc1)C(=O)NCc1cccnc1 (stereo not drawn) | -1 | 16% | 45% | 1% | -13% | 2%
O=C(O)C1Oc2ccccc2C1c1ccccc1 (stereo not drawn) | -5 | -9% | 14%[57 µM] | -6% | · | ·
CCCCc1nn2c(=O)cc(COC(=O)c3ccc(NC(=O)CCc4ccccc4)cc3)nc2s1 | · | -29% | 19% | · | 3%[59 µM] | 0%
O=C(Nc1cccc(/C=C/c2ccccn2)c1)c1cc(Cl)ccn1 | -15 | 2% | 29% | 3% | ? | -23%
Cc1c2cnn(CC(=O)N3CCN(c4ccc(F)cc4)CC3)c(=O)c2c(C)n1Cc1ccccc1F | · | ? | -2% | · | -20%[59 µM] | ?
Cc1ccc(S(=O)(=O)Nn2c(C)ccc2C)cc1 | -58* | 50µM* | 0% | -19% | -10%[2.33 µM] | ?
COc1ccc(NC(=O)CC2C(=O)N(c3ccc(OC)cc3)C(=O)N2C2CCCCC2)cc1 (stereo not drawn) | · | -17% | 53% | · | ? | -11%
O=[N+]([O-])c1ccc2nc(SCc3cn4ccccc4n3)[nH]c2c1 | 10 | -19% | 18% | -16% | 10µM* | 2%
CCN(CC)CCC(c1ccc(OC)cc1)c1c(OC)cc(OC)c2c(C)cc(=O)oc12 (stereo not drawn) | · | -26% | 17% | · | · | ·
CCCn1c(C(C)Nc2nc(-c3cccc(Br)c3)cs2)nc2ccccc21 (stereo not drawn) | 11 | ? | 16% | -21% | ? | -28%
COc1ccc(NC(=O)CSCC(=O)Oc2c(OC)cccc2OC)cc1 | 0 | -7% | 16% | -7% | -23% | 1%
COc1ccc(Cl)cc1NC(=O)c1c(NCc2sccc2C)sc2c1CCCC2 | · | 50µM* | ? | · | 2.8µM* | 45µM*
CN(C)c1ncc(C2=C(Cl)C(=O)C(N3CCCC3)=C(Cl)C2=O)s1 | · | 11µM* | -84% | 7.5µM* | · | ·
O=C(O/N=C1\CCCCC1c1ccc([N+](=O)[O-])cc1[N+](=O)[O-])c1c(F)cccc1F (stereo not drawn) | -13 | 45µM* | -31% | ? | 40µM* | ?
Nc1cc2c(cc1O)CCCC2 | -25 | 2.5µM* | ? | -14% | · | -31%
O=S(=O)(c1ccccc1)c1nc(-c2cccc(Cl)c2)oc1N1CCOCC1 | -1 | -35% | 0% | -12% | 40µM* | ?
COc1cccc(-c2nn(-c3ccccc3)cc2CN(C)Cc2c(C)nc3ccccn23)c1 | 15 | 56µM* | -28% | 3% | ? | -38%
Cc1nc(N=Nc2ccc(C(=O)O)cc2)c(COP(=O)(O)O)c(C=O)c1O | · | · | · | · | 40µM* | ·
O=C(c1[nH]ncc1[N+](=O)[O-])N1CCOCC1 | 5 | -6% | 18% | -17% | 55% | -1%
Cc1ccc(C)c(NC(=S)N2CCN(c3ccccn3)CC2)c1 | 4 | -18% | 23% | -7% | · | -8%
SMILES | PI5P4K alpha inh | JMJD2A Tudor inh | HP1b binding inh | PLK1 PBD block | G9a block | BAZ2B block
CC(=O)C(=Nc1ccc(Cl)cc1Cl)NNc1cccc(Cl)c1 | -1 | 56µM* | ? | -2% | ? | 14µM*
Cc1cc(C)c(S(=O)(=O)NCCS(=O)(=O)N2CCN(c3ccccc3)CC2)c(C)c1 | · | -28% | 12%[57 µM] | · | -26%[59 µM] | -18%
O=C(Cn1c(NCCCO)nc2ccccc21)c1ccc(Cl)cc1Cl | 6 | -25% | -2% | -2% | 79µM* | -31%
Cc1cc2ccccc2n1CCNC(=O)c1cc(C(F)(F)F)cc(C(F)(F)F)c1 | · | 2% | 8% | · | -14%[59 µM] | -38%
COc1ccccc1N1CCN(C(=O)COc2cc(C)cc3oc(=O)cc(C)c23)CC1 | 6 | ? | 9% | 15µM* | -5% | -13%
COc1ccc2c(C)cc(SCC(=O)Nc3ccc(Cl)cn3)nc2c1 | -25 | -25% | -11% | -11% | 13µM* | -25%
COc1cc(CN2CCCC(CO)(Cc3cccc(Cl)c3)C2)cc2c1OCO2 (stereo not drawn) | 2 | -9%[11.4 µM] | 5% | 21µM* | 0% | 14%
COc1ccc(-c2csc(NC(=O)c3c(OC)cccc3OC)n2)cc1 | 0 | -7% | 6% | 7% | 11% | -7%
COCCNC(=O)c1cc(Br)ccc1Cl | -1 | -6% | 28% | -1% | 2%[59 µM] | -7%
CSc1ccc(C(=S)N2CCCC2)cc1 | -1 | -11% | ? | ? | 32µM* | -21%
CCNC(=S)N(CCc1c(C)[nH]c2ccc(Cl)cc12)Cc1cccnc1 | -1 | ? | 1% | -14% | -41% | ?
Cc1[nH]c2ccc(-c3n[nH]c(=S)n3-c3ccc(Br)cc3)cc2c1C | -14 | -17% | 30% | ? | -1% | ?
Cc1c(C(=O)NCc2ccc(Cl)cc2)sc2nc3n(c(=O)c12)CCCC3 | · | 9% | 115% | · | 11µM* | -23%
COc1ccccc1CN1CCC2(CC1)CCN(C(=O)c1ccco1)CC2 | · | · | · | · | -6%[12.7 µM] | ·
COc1cc(CN2CCN(C(=O)c3cccc4ccccc34)CC2)cc(OC)c1O | 1 | 22µM* | ? | -2% | 6.3µM* | 50µM*
O=C(c1ccc(-c2ccccc2Cl)o1)N1CCC1 | 1 | -11% | 13% | 5% | ? | 2%
CCCCN(C(=O)CCC(=O)O)C1CC(=O)N(c2ccc(OCCC)cc2)C1=O (stereo not drawn) | 1 | 2% | 18% | 1% | -1%[12.7 µM] | -3%
CCNC(=O)C1(C)CCCCN1Cc1ccc(C#N)cc1 (stereo not drawn) | -2 | · | · | -2% | · | ·
Cc1cc(C)n(-c2nc(C(=O)O)cs2)n1 | 2 | -7% | 17% | -4% | 50µM* | ?
O=C(Cn1cc(S(=O)(=O)Cc2ccccc2F)c2ccccc21)NCc1ccccc1Cl | · | -11% | 9% | · | 3%[59 µM] | -4%
O=C(Cn1nc(-c2ccc(Cl)cc2)c2ccccc2c1=O)Nc1cccc(C(F)(F)F)c1 | · | -13% | 5% | · | -3%[59 µM] | 6%
CCN(CC)c1ccc(NC(=O)c2cccc(F)c2)c(C)c1 | 2 | ? | -17% | -3% | 28µM* | -10%[57.1 µM]
CN(C(=O)CSc1nnc(-c2ccc([N+](=O)[O-])cc2)o1)c1ccccc1 | · | -23% | 10% | · | -15%[59 µM] | -32%
